Assay [1] can be described thus: compounds binding Alexa647 anti-His antibody – biochemical, small-molecule microarray, 635 nm fluorescence, artefact control for SMM control protein annotation, primary screen (AID 1128).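 Also: score merges feature fluorescence with signal-to-noise for each printed compound spot.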 Conditions: higher = more signal.
In assay [2] the test system is Human papillomavirus type 1a E7 protein (residues 1-88). The experiment in a line: HPV1a E7 small-molecule binders, primary screen, biochemical, small-molecule microarray, residues 1-88, 635 nm (AID 1129). The settings on record: small-molecule microarray binding, fluorescence 635 nm; higher = more signal.
Assay [3] addresses Focal adhesion kinase 1 (Homo sapiens) (UniProt Q05397). The assay is described as follows: PTK2 protein binding on printed compound slides – biochemical, small-molecule microarray, 635/667 nm fluorescence, BSA, DTT, primary screen (AID 1130).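 Also: composite of spot emission at 667 nm and signal to noise over triplicate slides.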 Conditions: 635 nm fluorescence, higher = more signal.
The test system of assay [4] is Fibrinogen (Alexa647-labelled). The experiment in a line: Alexa647-fibrinogen binding to printed small molecules – biochemical, small-molecule microarray, 635/667 nm fluorescence, artefact control for SMM control-protein annotation, profiling panel (AID 1131).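 Also: z-score merges 667 nm fluorescence with per-spot signal-to-noise over triplicate slides.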 The settings on record: fibrinogen-A647 binding fluorescence, higher = more signal.
Assay [5] has as its target Follistatin (Homo sapiens) (UniProt P19883). The assay is described as follows: FST protein binding to printed compounds – biochemical, small-molecule microarray, 635/667 nm fluorescence, primary screen (AID 1132). Conditions: 635 nm fluorescence, higher = more signal.
Assay [6] has as its target Fibroblast growth factor 2 (Homo sapiens) (UniProt P09038). The assay is described as follows: basic fibroblast growth factor binding to printed compounds – biochemical, small-molecule microarray, 635/667 nm fluorescence, primary screen (AID 1133). Conditions: FGF2, fluorescence 635/667, higher = more signal.
Assay [7] can be described thus: JC-1 mitochondrial potential readout, lung cancer cells – cell-based, A549, JC-1 fluorescence, basal, 24 h, 100 nL, profiling panel (AID 1138).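 Also: A549 lung adenocarcinoma cells under basal conditions with no added stimulus; test concentration not given here.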 The settings on record: higher = more signal.
A further assay concerns Lefty1. The assay is described as follows: Lefty1 protein binding to printed compounds – biochemical, small-molecule microarray, 635/667 nm fluorescence, primary screen (AID 1139). Conditions: fluorescence 635/667, higher = more signal.
The subject of assay [8] is wheat germ agglutinin (Triticum aestivum), Alexa647-labelled. The assay is described as follows: Alexa647-WGA lectin binding to printed small molecules – biochemical, small-molecule microarray, 635/667 nm fluorescence, artefact control for SMM control-protein annotation, profiling panel (AID 1140).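 Also: score merges 667 nm feature emission with signal to noise over triplicate slides.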 The settings on record: WGA-A647 binding, 635 nm fluorescence, higher = more signal.

Assay [9] deals with Luciferin 4-monooxygenase (Photinus pyralis) (UniProt P08659). The assay is described as follows: inhibition of purified Photinus pyralis luciferase – biochemical, luminescence, purified enzyme, 2006 set, primary screen (AID 1141).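 Also: cell-free assay with purified firefly luciferase at 100 ng per well in PBS; test concentration not given here.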 The settings on record: purified firefly luciferase, SteadyGlo luminescence, 30 min; higher = more signal, called active from +8 up or from −8 down.
Sequence of Luciferin 4-monooxygenase (Photinus pyralis) (P08659 whole entry, looked up): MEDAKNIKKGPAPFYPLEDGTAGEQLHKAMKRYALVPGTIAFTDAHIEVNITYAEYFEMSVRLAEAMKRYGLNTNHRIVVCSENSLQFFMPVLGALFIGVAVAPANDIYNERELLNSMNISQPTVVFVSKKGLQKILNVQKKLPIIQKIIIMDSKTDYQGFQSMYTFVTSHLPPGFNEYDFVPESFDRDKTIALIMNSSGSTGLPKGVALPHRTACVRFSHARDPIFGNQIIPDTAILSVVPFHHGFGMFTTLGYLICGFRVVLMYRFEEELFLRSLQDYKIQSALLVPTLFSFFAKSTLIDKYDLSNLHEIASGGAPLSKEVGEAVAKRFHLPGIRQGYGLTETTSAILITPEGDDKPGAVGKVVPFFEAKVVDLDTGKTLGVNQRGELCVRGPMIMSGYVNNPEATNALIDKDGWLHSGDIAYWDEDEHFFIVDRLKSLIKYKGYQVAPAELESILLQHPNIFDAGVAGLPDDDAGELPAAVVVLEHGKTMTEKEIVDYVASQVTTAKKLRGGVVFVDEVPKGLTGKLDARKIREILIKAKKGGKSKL

The subject of assay [10] is Wnt5a (protein binding on small-molecule microarray). The experiment in a line: small molecules binding Wnt5a protein – biophysical, small-molecule microarray, 635/667 nm fluorescence, primary screen (AID 1142).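 Also: fluorescence read at 667 nm with signal to noise per printed feature.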 The settings on record: 635 nm fluorescence, higher = more signal.
A short description of assay [11]: ATP-based viability of Huh7 replicon cells – cell-based, CellTiter-Glo luminescence, basal, 48 h, cytotoxicity control for HCV replication inhibitor project, primary screen (AID 1143).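 Also: Huh7 hepatoma cells carrying a hepatitis C replication reporter with no stimulus; test concentration not given here.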 The settings on record: higher = more signal, called active from +8 up or from −8 down. On the technique in general: A replicon is a self-replicating genome or part of one, used to study replication in cells.

Assay [12] is described as follows: Pseudomonas biofilm growth suppression – PAO1 strain, BacTiter-Glo luminescence, LB-PBS, primary screen (AID 1144). Conditions: P. aeruginosa PAO1 biofilm, 12 h, higher = more signal.
Assay [13] is described as follows: basal CRE-LacZ reporter activity in PC12 – cell-based, unstimulated, primary screen (AID 1145). Conditions: no forskolin, luminescence, 4.5 h, higher = more signal, called active from +8 up or from −8 down.
A short description of assay [14]: forskolin-driven CRE-LacZ activity in PC12 – cell-based, CRE-LacZ reporter, forskolin-stimulated, primary screen (AID 1146).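 Also: PC12 cells with 6xCRE LacZ reporter stimulated by forskolin 10 µM; beta-galactosidase reporter signal reflecting CREB driven transcription.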 Conditions: luminescence, 4.5 h, higher = more signal, called active from +8 up or from −8 down.
Assay [15] deals with Streptavidin (Streptomyces avidinii) (UniProt P22629). The experiment in a line: compounds binding control protein streptavidin – biophysical, small-molecule microarray, 635/667 nm fluorescence, artefact control for SMM compound annotation, primary screen (AID 1147).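 Also: signal reflects streptavidin binding to arrayed compounds as a control protein.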 Conditions: higher = more signal.
Sequence of Streptavidin (Streptomyces avidinii) (P22629 whole entry, looked up): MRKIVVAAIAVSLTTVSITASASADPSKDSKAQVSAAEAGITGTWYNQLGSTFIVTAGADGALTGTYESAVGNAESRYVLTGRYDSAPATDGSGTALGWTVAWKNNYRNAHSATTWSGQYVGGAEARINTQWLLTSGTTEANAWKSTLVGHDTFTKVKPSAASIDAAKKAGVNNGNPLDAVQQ
A short description of assay [16]: probe aInhba binding on compound microarray – biochemical, small-molecule microarray, 635/667 nm fluorescence, primary screen (AID 1148).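 Also: score merges 667nm spot fluorescence with signal-to-noise for antibody binding to printed compounds.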 The settings on record: higher = more signal.
The target in assay [17] is Torsin-1A (Homo sapiens) (UniProt O14656). The experiment in a line: TOR1A wild-type binding on microarray – cell lysate, small-molecule microarray, lysate, 635/667 nm, primary screen (AID 1149). The settings on record: COS7 hTOR1A-WT lysate, 635 nm fluorescence, higher = more signal.
Sequence of Torsin-1A (Homo sapiens) (O14656 whole entry, looked up): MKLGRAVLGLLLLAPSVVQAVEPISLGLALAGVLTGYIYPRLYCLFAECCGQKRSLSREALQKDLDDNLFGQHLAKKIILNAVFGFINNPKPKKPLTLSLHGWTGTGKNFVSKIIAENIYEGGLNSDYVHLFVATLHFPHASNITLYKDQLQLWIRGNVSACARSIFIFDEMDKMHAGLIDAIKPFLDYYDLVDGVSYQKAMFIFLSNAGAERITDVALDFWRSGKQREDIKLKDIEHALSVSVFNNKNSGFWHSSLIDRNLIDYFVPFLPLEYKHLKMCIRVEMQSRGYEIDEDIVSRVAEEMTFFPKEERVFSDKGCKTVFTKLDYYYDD
For assay [18] the target is unchanged. The experiment in a line: torsin A mutant lysate binding on microarrays – cell lysate, small-molecule microarray, COS7 lysate, 635/667 nm fluorescence, primary screen (AID 1150).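 Also: score pools 667 nm emission and signal to noise measuring lysate protein binding.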 Conditions: COS7 hTOR1A mutant lysate, 635 nm fluorescence, higher = more signal.
Assay [19] deals with Sonic hedgehog protein (Shh). The experiment in a line: Sonic hedgehog microarray binding compounds – biochemical, small-molecule microarray, 635/667 nm fluorescence, primary screen (AID 1151).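 Also: Shh protein binding to compounds spotted on small-molecule microarray slides; score combines spot fluorescence intensity with signal-to-noise across triplicate slides.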 Conditions: 635 nm fluorescence, higher = more signal.

Structures are written as SMILES. Active and inactive are the calls of the source. Unless noted, no rule for the calls is given here.

Sequence of Focal adhesion kinase 1 (Homo sapiens) (Q05397 whole entry, looked up): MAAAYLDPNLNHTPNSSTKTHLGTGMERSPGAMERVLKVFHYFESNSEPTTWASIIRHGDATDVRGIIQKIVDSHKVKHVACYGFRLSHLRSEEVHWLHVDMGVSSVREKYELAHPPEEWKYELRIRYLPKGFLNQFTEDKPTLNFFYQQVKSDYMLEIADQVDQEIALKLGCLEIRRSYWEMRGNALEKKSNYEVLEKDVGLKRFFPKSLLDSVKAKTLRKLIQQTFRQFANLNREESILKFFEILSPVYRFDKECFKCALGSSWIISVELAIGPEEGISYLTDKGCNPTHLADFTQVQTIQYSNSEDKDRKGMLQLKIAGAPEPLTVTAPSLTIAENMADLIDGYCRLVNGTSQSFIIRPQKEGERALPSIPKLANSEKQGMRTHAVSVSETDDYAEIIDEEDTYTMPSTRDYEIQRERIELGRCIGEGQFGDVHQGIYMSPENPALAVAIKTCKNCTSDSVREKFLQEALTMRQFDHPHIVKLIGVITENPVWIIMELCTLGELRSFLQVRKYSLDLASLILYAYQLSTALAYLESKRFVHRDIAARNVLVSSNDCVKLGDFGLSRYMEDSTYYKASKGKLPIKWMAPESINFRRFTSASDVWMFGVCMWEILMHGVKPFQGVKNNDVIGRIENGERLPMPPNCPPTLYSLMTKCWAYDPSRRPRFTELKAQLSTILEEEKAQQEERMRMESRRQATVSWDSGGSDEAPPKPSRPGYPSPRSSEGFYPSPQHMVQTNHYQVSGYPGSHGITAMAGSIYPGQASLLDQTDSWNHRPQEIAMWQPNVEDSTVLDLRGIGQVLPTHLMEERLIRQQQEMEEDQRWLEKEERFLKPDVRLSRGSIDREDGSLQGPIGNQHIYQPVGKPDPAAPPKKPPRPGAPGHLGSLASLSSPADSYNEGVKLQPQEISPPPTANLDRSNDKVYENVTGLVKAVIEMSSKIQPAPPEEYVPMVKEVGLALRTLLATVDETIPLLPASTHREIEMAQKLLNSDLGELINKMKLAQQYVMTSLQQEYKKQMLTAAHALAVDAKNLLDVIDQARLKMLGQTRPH
Sequence of Follistatin (Homo sapiens) (P19883 whole entry, looked up): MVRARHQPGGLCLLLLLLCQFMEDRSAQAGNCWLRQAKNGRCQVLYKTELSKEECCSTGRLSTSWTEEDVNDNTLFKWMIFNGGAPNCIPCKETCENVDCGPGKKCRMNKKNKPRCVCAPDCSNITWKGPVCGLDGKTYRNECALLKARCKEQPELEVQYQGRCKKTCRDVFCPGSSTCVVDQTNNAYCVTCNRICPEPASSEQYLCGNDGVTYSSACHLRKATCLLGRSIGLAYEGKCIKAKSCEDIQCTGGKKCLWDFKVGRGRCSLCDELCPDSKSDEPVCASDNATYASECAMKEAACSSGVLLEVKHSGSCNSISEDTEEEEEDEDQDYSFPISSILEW
Sequence of Fibroblast growth factor 2 (Homo sapiens) (P09038 whole entry, looked up): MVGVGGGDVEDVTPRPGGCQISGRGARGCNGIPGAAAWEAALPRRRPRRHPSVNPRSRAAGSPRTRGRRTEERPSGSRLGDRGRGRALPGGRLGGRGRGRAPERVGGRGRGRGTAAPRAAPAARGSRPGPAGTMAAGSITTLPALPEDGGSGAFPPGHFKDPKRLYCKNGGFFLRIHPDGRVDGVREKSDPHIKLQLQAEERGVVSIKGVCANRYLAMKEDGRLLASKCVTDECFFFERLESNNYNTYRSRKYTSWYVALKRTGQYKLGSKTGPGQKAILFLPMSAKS

On to `COCCCNC(=O)[C@@]1(Sc2ccc(C)cc2)CC(=O)N(Cc2ccccc2Cl)[C@@H]1c1ccc(CO)cc1I`, for which the composite z-score was 1.32 in assay [1]; -0.943 in assay [2]; 0.345 in assay [3]; -1.49 in assay [4]; -0.242 in assay [5]; -0.765 in assay [6]. Also, the composite z-score is -0.959 in the assay with Lefty1; -0.691 in assay [8]; -0.509 in assay [10]; -0.768 in [15]; -0.128 in assay [16]; -1.03 with Torsin-1A (Homo sapiens) [17]. The figures for the composite z-score (with Torsin-1A (Homo sapiens) [18]; in assay [19]) were -0.213 and -0.519, respectively. The z-score is 0.919 in assay [7]; -0.181 (inactive) in [9]; -1.35 (inactive) in assay [11]; 0.241 (inactive) in [12]; -0.168 (inactive) in [13]; 1.68 (inactive) in assay [14].

As for `CCCC=C(CCC)[C@@H](NS(=O)(=O)c1cccc2cccnc12)c1ccc(-c2ccccc2)cc1`, the composite z-score came to 0.187 in assay [1]; 1.19 in assay [2]; 0.638 in assay [3]; 0.98 in assay [4]; 0.964 in assay [5]; 0.512 in assay [6]. In addition, the composite z-score in the assay with Lefty1 amounted to 1.11; in assay [8] it was 0.745; in assay [10] it was 0.702; in assay [15], 1.42; in assay [16], 0.475; in the assay with Torsin-1A (Homo sapiens) [17], 0.274. The composite z-score with Torsin-1A (Homo sapiens) [18] worked out at 0.371; in assay [19] it was 0.632. Besides, the z-score in [7] is 1.03; in assay [9] it was 2.06 (inactive); in assay [11] it was -1.52 (inactive); in assay [12], 0.923 (inactive); in [13], -0.379 (inactive); in [14] it was 0.415 (inactive).

For `O=C1C2C=CC(C(O)c3ccco3)N(Nc3ccccc3)C2C(=O)N1c1ccccc1` (stereo not given), the composite z-score in assay [1] was -0.317; in assay [2], 0.556; in assay [3], -0.0201; in [4], -1.58; in assay [5], -0.118; in [6], -1.21. The composite z-score was -0.907 in the assay with Lefty1; 0.46 in assay [8]; -0.476 in assay [10]; -0.511 in assay [15]; -0.0963 in assay [16]; -1.16 with Torsin-1A (Homo sapiens) [17]. Also, the composite z-score with Torsin-1A (Homo sapiens) [18] was 0.746; in assay [19], -0.998. The z-score is 1.9 in [7]; 1.06 (inactive) in assay [9]; 0.876 (inactive) in [11]; -0.497 (inactive) in assay [12]; 0.0467 (inactive) in assay [13]; 0.621 (inactive) in assay [14].

Consider `Cc1cccc([C@H]2C[C@H]3C(I)=C[C@@H]2C(=O)[C@]32CO2)c1`, for which the composite z-score in [1] was 0.0509; in [2], -0.479; in [3], -0.446; in [4], -0.775; in assay [5], 0.573; in [6] it was 0.437. The composite z-score was -0.118 with Lefty1; -0.412 in assay [8]; -0.243 in [10]; -0.0548 in [15]; -0.0762 in [16]; -0.404 with Torsin-1A (Homo sapiens) [17]. In addition, the composite z-score is -0.481 with Torsin-1A (Homo sapiens) [18] and 0.0299 in assay [19]. Also, the z-score was 0.33 in assay [7]; -0.303 (inactive) in [9]; -0.478 (inactive) in [11]; -0.209 (inactive) in assay [12]; 1.76 (inactive) in assay [13]; 1.56 (inactive) in [14].

Regarding `CCOC(=O)C[C@H]1[C@H](OC(=O)c2cc3ccccc3oc2=O)[C@@H](NC(=O)c2ccc3ccccc3c2)c2cc(OCCCO)ccc2N1C(=O)Cc1ccc(OC)cc1`, the composite z-score is -0.017 in assay [1]; 0.743 in [2]; 0.307 in [3]; 0.932 in assay [4]; 0.911 in assay [5]; 0.518 in assay [6]. The composite z-score in the assay on Lefty1 was 0.631; in assay [8], 0.664; in assay [10], 0.174; in assay [15], 1; in assay [16], -0.231; in the assay with Torsin-1A (Homo sapiens) [17], 0.462. In addition, the figures for the composite z-score (with Torsin-1A (Homo sapiens) [18]; in [19]) were 0.746 and 0.47, respectively. Also, the z-score was -0.167 in assay [7]; 0.842 (inactive) in assay [9]; -0.361 (inactive) in [11]; -0.784 (inactive) in [12]; 0.402 (inactive) in [13]; -0.931 (inactive) in assay [14].

As to `C=CCNC(=O)[C@H]1[C@@H]2C(=O)O[C@@H](c3ccccc3)[C@@H](c3ccccc3)N2[C@@H](c2ccc(O)cc2)[C@]12C(=O)N(C(=O)OCCOC)c1ccc(C#CCC(C(=O)OC)C(=O)OC)cc12`, the composite z-score came out at 0.724 in [1]; 1.13 in assay [2]; 0.439 in assay [3]; 0.858 in [4]; 1.32 in assay [5]; 1.5 in assay [6]. The composite z-score was 0.836 in the assay on Lefty1; 0.856 in assay [8]; 0.027 in [10]; 0.663 in [15]; -0.0221 in assay [16]; 0.757 with Torsin-1A (Homo sapiens) [17]. Besides, the composite z-score was 0.283 with Torsin-1A (Homo sapiens) [18] and 1.75 in assay [19]. Also, the z-score in assay [7] is -1.74; in assay [9] it was 0.315 (inactive); in [11] it was -2.96 (inactive); in assay [12] it was 0.102 (inactive); in assay [13], 0.0653 (inactive); in assay [14], 0.141 (inactive).

(Values after PubChem BioAssay.)
